Entries with a potency or affinity are not part of this list. Activity calls are given as the source filed them. No rule for the calls is given here.

A short description of the test: cytotoxicity in OVCAR4 cells, dose response, cytotoxicity control for PAX8 inhibitor project, cell-based, plate reader, dry powder, SA11 (AID 743150). The following applies: series mostly up to 35 µM.
Take `COc1cccc(C#Cc2ccc([C@H]3[C@@H](CO)N(C(=O)c4ccccn4)[C@H]3C#N)cc2)c1`: the call was inactive. On to `O=C(CN1C(=O)c2ccccc2S1(=O)=O)c1ccc(Cl)cc1Cl`, for which the outcome was inactive. With `O=C1/C(=C/c2ccccc2F)SC(=S)N1CC(=O)N1CCCCC1c1cccnc1` (stereo unspecified), the call was inactive. Regarding `C[C@H](CO)N1C[C@H](C)[C@@H](CN(C)Cc2ccc(C(F)(F)F)cc2)Oc2ccc(NS(=O)(=O)c3ccc(Cl)cc3)cc2CC1=O`, the outcome was inactive. Regarding `C[C@@H]1CN([C@@H](C)CO)S(=O)(=O)c2ccc(C#C[C@@H](C)O)cc2O[C@H]1CN(C)Cc1ccc(-c2ccccc2)cc1`, the outcome was inactive. In the case of `O=C(NCCc1ccccc1)c1ccc2c(c1)OCCCO2` it was “inactive”; in that of `Cc1ccc(S(=O)(=O)Nc2ccc3c(c2)nc(CCN2CCCC2)n3C)cc1`, “inactive”. Take `N#C[C@@H]1[C@@H](c2ccc(-c3cccc(F)c3)cc2)[C@H](CO)N1C(=O)NC1CCCC1`: the compound was called inactive.

On to `COc1cccc(C#Cc2ccc([C@H]3[C@@H](C#N)N(C(=O)c4ccccn4)[C@@H]3CO)cc2)c1`, for which the compound was called inactive. In the case of `CC(C)c1cc(C(=O)OCC(=O)N2CCN(C(=O)c3ccco3)CC2)c(O)c(C(C)C)c1`, the result was inactive. In the case of `COCC(=O)N1[C@H](CO)[C@H](c2ccc(-c3cccnc3)cc2)[C@@H]1C#N` it was “inactive”.

Take `C[C@H](CO)N1C[C@H](C)[C@@H](CN(C)S(=O)(=O)c2ccc(Cl)cc2)OCCCC[C@H](C)Oc2ccc(NS(=O)(=O)c3ccccc3)cc2C1=O`: the compound was classed as inactive. With `COc1ccccc1C#Cc1ccc([C@H]2[C@@H](CO)N(C(=O)C3CCCC3)[C@H]2C#N)cc1`, the outcome was inactive. Turning to `N#C[C@@H]1[C@@H](c2ccc(C#Cc3ccccc3F)cc2)[C@H](CO)N1C(=O)C1CCCCC1`, the compound was called inactive. `Cc1nc2sc(C(c3ccco3)N3CCN(C(c4ccccc4)c4ccccc4)CC3)c(O)n2n1` (stereo unspecified): the result was inactive.

Take `C[C@@H]1CN([C@H](C)CO)C(=O)CCCn2nncc2CO[C@H]1CN(C)Cc1ccc(Oc2ccccc2)cc1`: the compound was classed as inactive.

Regarding `Cc1ccccc1OCC(=O)Nc1cccc(C(=O)O)c1`, the compound was classed as inactive. For `CCCC#Cc1ccc([C@@H]2[C@@H](C#N)N(S(=O)(=O)c3cccc(F)c3)[C@H]2CO)cc1`, the compound was called inactive. Turning to `N#C[C@H]1[C@@H](c2ccc(C#CC3CCCCC3)cc2)[C@@H](CO)N1S(=O)(=O)c1ccccc1`, the call was inactive. As for `C[C@H](CO)N1C[C@H](C)[C@@H](CN(C)Cc2ccc(C(F)(F)F)cc2)OCCCC[C@H](C)Oc2ccc(NS(=O)(=O)c3ccc(F)cc3)cc2C1=O`, the call was inactive. In the case of `N#C[C@H]1[C@@H](c2ccc(C#Cc3cccc(F)c3)cc2)[C@@H](CO)N1C(=O)C1CCCC1`, the call was inactive.

`N#C[C@@H]1[C@@H](c2ccc(C3=CCCCC3)cc2)[C@@H](CO)N1C(=O)NC1CCCCC1`: the outcome was inactive. Consider `N#C[C@H]1[C@@H](c2ccc(C3=CCCC3)cc2)[C@@H](CO)N1C(=O)NC1CCCCC1`, for which the compound was called inactive. As for `CCCC#Cc1ccc([C@@H]2[C@@H](C#N)N(C(=O)C3CCCCC3)[C@H]2CO)cc1`, the call was inactive. Take `C[C@H]1CN([C@@H](C)CO)C(=O)Cc2cc(NC(=O)NC3CCCCC3)ccc2O[C@@H]1CN(C)Cc1ccc(-c2ccccc2)cc1`: the outcome was inactive. As to `CC(=O)N1CCOc2ccc(S(=O)(=O)N3CCN(c4cccc(C(F)(F)F)c4)CC3)cc21`, the compound was called inactive.

For `CC1(C)CC(=O)c2sc(NC(=O)CCS(=O)(=O)c3ccccc3)nc2C1`, the result was inactive. Regarding `COc1cccc(C#Cc2ccc([C@@H]3[C@H](C#N)N(C(=O)c4ccccn4)[C@H]3CO)cc2)c1`, the compound was classed as inactive. As for `C[C@@H]1CN([C@H](C)CO)C(=O)CCCn2cc(nn2)CO[C@H]1CN(C)C(=O)Nc1ccc(-c2cccs2)cc1`, the call was inactive.

For the compound `O=C(CN1C(=O)c2ccccc2S1(=O)=O)c1ccccc1Cl`, the outcome was inactive. `CCSCCc1nnc(NC(=O)Nc2cccc(C(F)(F)F)c2)s1`: the result was inactive.

The values above are taken from PubChem BioAssay AID743150 (Broad Institute, 2013).
